# ± gives the standard deviation of the averaged measurements.
# Test system: Serratia marcescens K904 PosmB-luxCDABE reporter (pMQ747)
# Assay: PosmB-lux reporter fold induction (RLU/OD600 relative to no-compound control), highest over Biolog concentrations; higher = stronger reporter activation
# Details: ΔrcsB mutant CMS5177; 4 h
# Experimental: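 Serratia marcescens K904 (wild type) or its isogenic ΔrcsB mutant, carrying the Rcs-dependent PosmB-luxCDABE reporter plasmid pMQ747, was grown in LB at OD600 0.1 in Biolog Phenotype MicroArray plates PM11-20 for 4 h at 30-32°C. Each compound is present at 3-4 proprietary concentrations (not stated); per the Fig. S1 legend the value given is the highest fold over those wells. Three independent trials.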
row,Compound,PosmB-lux reporter fold induction
1,"CO[C@@]1(NC(=O)CSCC#N)C(=O)N2C(C(=O)O)=C(CSc3nnnn3C)CS[C@@H]21 [Cefmetazole] (Biolog plate: PM15, well positions: A9-12)",1.51 ± 0.23
2,"NCC[C@H](O)C(=O)N[C@@H]1C[C@H](N)[C@@H](O[C@H]2O[C@H](CN)[C@@H](O)[C@H](O)[C@H]2O)[C@H](O)[C@H]1O[C@H]1O[C@H](CO)[C@@H](O)[C@H](N)[C@H]1O [Amikacin] (Biolog plate: PM11, well positions: A2-4)",1 ± 0.088
3,"CCn1cc(C(=O)O)c(=O)c2cc(F)c(N3CCNC(C)C3)c(F)c21 (stereo not given) [Lomefloxacin] (Biolog plate: PM11, well positions: B9-12)",1.19 ± 0.24
4,"CO[C@H]1/C=C/O[C@@]2(C)Oc3c(C)c(O)c4c(O)c(cc(O)c4c3C2=O)NC(=O)/C(C)=C\C=C\[C@H](C)[C@H](O)[C@@H](C)[C@@H](O)[C@@H](C)[C@H](OC(C)=O)[C@@H]1C [rifamycin SV] (Biolog plate: PM16, well positions: E9-12)",35.4 ± 1.7
5,"Cc1ccc2c(Cl)cc(Cl)c(O)c2n1 [5,7-Dichloro-8-hydroxy-quinaldine] (Biolog plate: PM15, well positions: B9-12)",1.27 ± 0.13
6,"O=c1ccc2ccc(O)cc2o1 [umbelliferone] (Biolog plate: PM19, well positions: C5-8)",0.964 ± 0.57
7,"CCCCC(CC)CNC(=N)NC(=N)NCCCCCCNC(=N)NC(=N)NCC(CC)CCCC (stereo not given) [Alexidine] (Biolog plate: PM15, well positions: E1-4)",1.92 ± 0.13
8,"CSc1ccc2c(c1)N(CCC1CCCCN1C)c1ccccc1S2 (stereo not given) [thioridazine] (Biolog plate: PM20, well positions: C1-4)",1.11 ± 0.088
9,"CC1(C)S[C@@H]2[C@H](NC(=O)[C@H](N)c3ccccc3)C(=O)N2[C@H]1C(=O)O [Ampicillin] (Biolog plate: PM13, well positions: A2-4)",1.06 ± 0.25
10,"[Cl][Fe]([Cl])[Cl] [ferric chloride] (Biolog plate: PM16, well positions: G5-8)",1.47 ± 0.36
11,"CO[C@@]1(NC(=O)C(C(=O)O)c2ccc(O)cc2)C(=O)N2C(C(=O)O)=C(CSc3nnnn3C)CO[C@@H]21 (stereo not given in full) [Moxalactam] (Biolog plate: PM13, well positions: H5-8)",1.94 ± 0.81
12,"CCN1CCN(C(=O)N[C@@H](C(=O)N[C@@H]2C(=O)N3[C@@H]2SC(C)(C)[C@@H]3C(=O)O)c2ccccc2)C(=O)C1=O [Piperacillin] (Biolog plate: PM14, well positions: F5-8)",1.2 ± 0.13
13,"NCC(=O)NO [glycine hydroxamate] (Biolog plate: PM16, well positions: H1-4)",2.02 ± 0.63
14,"CC1(C)S[C@@H]2[C@H](NC(=O)[C@H](N)c3ccc(O)cc3)C(=O)N2[C@H]1C(=O)O [Amoxicillin] (Biolog plate: PM11, well positions: B1-4)",0.968 ± 0.11
15,"Cc1onc(-c2ccccc2Cl)c1C(=O)N[C@@H]1C(=O)N2[C@@H]1SC(C)(C)[C@@H]2C(=O)O [Cloxacillin] (Biolog plate: PM11, well positions: B5-8)",1.06 ± 0.1
16,"c1cnc2c(c1)ccc1cccnc12 [1,10-Phenanthroline] (Biolog plate: PM15, well positions: C9-12)",1.32 ± 0.23
17,"O=C([O-])c1ccccc1O.[Na+] [sodium salicylate (NSAID)] (Biolog plate: PM17, well positions: B1-4)",2.06 ± 0.94
18,"CCn1cc(C(=O)O)c(=O)c2cnc(N3CCNCC3)nc21 [pipemidic acid] (Biolog plate: PM18, well positions: B5-8)",1.91 ± 0.5
19,"Cc1cc(O)cc(C)c1Cl [chloroxylenol] (Biolog plate: PM16, well positions: H5-8)",1.72 ± 0.43
20,"CN(C)c1ccc(O)c2c1C[C@H]1C[C@H]3[C@H](N(C)C)C(O)=C(C(N)=O)C(=O)[C@@]3(O)C(O)=C1C2=O [Minocycline] (Biolog plate: PM11, well positions: C9-12)",1.8 ± 0.42

row,Compound,PosmB-lux reporter fold induction
1,"CO/N=C(\C(=O)N[C@@H]1C(=O)N2C(C(=O)O)=C(COC(N)=O)CS[C@H]12)c1ccco1 [Cefuroxime] (Biolog plate: PM13, well positions: D1-4)",1.42 ± 0.51
2,"Cc1cc(NS(=O)(=O)c2ccc(N)cc2)no1 [Sulfa-methoxazole] (Biolog plate: PM12, well positions: G5-8)",1.9 ± 1.2
3,"[Cl][Mn][Cl] [Manganese chloride] (Biolog plate: PM13, well positions: G5-8)",1.41 ± 0.043
4,"NC(CO)C(=O)NNCc1ccc(O)c(O)c1O (stereo not given) [Benserazide] (Biolog plate: PM20, well positions: A9-12)",0.916 ± 0.14
5,"Cc1noc(NS(=O)(=O)c2ccc(N)cc2)c1C [sulfisoxazole] (Biolog plate: PM18, well positions: C5-8)",1.5 ± 0.35
6,"CO[C@H]1/C=C/O[C@@]2(C)Oc3c(C)c(O)c4c(O)c(c(/C=N/N5CCN(C)CC5)c(O)c4c3C2=O)NC(=O)/C(C)=C\C=C\[C@H](C)[C@H](O)[C@@H](C)[C@@H](O)[C@@H](C)[C@H](OC(C)=O)[C@@H]1C [Rifampicin] (Biolog plate: PM12, well positions: H5-8)",17.2 ± 8.3
7,"N[C@@H]1CONC1=O [D-Cycloserine] (Biolog plate: PM15, well positions: B1-4)",1.43 ± 0.18
8,"CCC(C)CCCC(=O)N[C@@H](CCN)C(=O)N[C@H](C(=O)N[C@@H](CCN)C(=O)N[C@H]1CCNC(=O)[C@H]([C@@H](C)O)NC(=O)[C@H](CCN)NC(=O)[C@H](CCN)NC(=O)[C@H](CC(C)C)NC(=O)[C@@H](CC(C)C)NC(=O)[C@H](CCN)NC1=O)[C@@H](C)O (stereo not given in full) [Colistin] (Biolog plate: PM11, well positions: C5-8)",1.1 ± 0.22
9,"Oc1c(I)cc(Cl)c2cccnc12 [5-chloro-7-iodo-8-hydroxy-quinoline] (Biolog plate: PM16, well positions: A9-12)",1.51 ± 0.53
10,"CN[C@@H]1[C@@H](O)[C@@H](O[C@@H]2[C@@H](O)[C@H](O[C@H]3OC(CN)=CC[C@H]3N)[C@@H](N)C[C@H]2N)OC[C@]1(C)O [Sisomicin] (Biolog plate: PM12, well positions: D1-4)",1.29 ± 0.5
11,"O=C(O)CN(CCOCCOCCN(CC(=O)O)CC(=O)O)CC(=O)O (Biolog plate: PM14, well positions: H1-4)",1.53 ± 0.51
12,"CN1CCN(CCCN2c3ccccc3Sc3ccc(C(F)(F)F)cc32)CC1 [Trifluoperazine] (Biolog plate: PM13, well positions: G9-12)",1.43 ± 0.36
13,"NC(=O)N/N=C/c1ccc([N+](=O)[O-])o1 [5-Nitro-2-furaldehyde semicarbazone] (Biolog plate: PM15, well positions: E5-8)",3.61 ± 0.9
14,"Cc1cc(N)c2ccccc2[n+]1CCCCCCCCCC[n+]1c(C)cc(N)c2ccccc21 [Dequalinium chloride] (Biolog plate: PM13, well positions: A5-8)",1.05 ± 0.21
15,"[Na+].[O]=[V](=[O])[O-] [Sodium metavanadate] (Biolog plate: PM14, well positions: F9-12)",1.84 ± 1
16,"C[n+]1cc2c3c(ccc2c2ccc4cc5c(cc4c21)OCO5)OCO3 [Sanguinarine] (Biolog plate: PM14, well positions: A9-12)",1.14 ± 0.32
17,"CS(=O)(=O)c1ccc([C@@H](O)[C@@H](CO)NC(=O)C(Cl)Cl)cc1 [thiamphenicol] (Biolog plate: PM18, well positions: A9-12)",0.916 ± 0.32
18,"CCc1cc(C(N)=S)ccn1 [ethionamide] (Biolog plate: PM17, well positions: B9-12)",0.857 ± 0.29
19,"CCCCCCCCCCCC[N+](C)(C)CCOc1ccccc1 [Domiphen bromide] (Biolog plate: PM15, well positions: D5-8)",2.39 ± 0.17
20,"OCC(O)CS (stereo not given) [thioglycerol] (Biolog plate: PM19, well positions: H5-8)",1.08 ± 0.56

# Reference: the supplement of paper PMC9942566
